Compound activity deposited in PubChem by National Center for Advancing Translational Sciences (NCATS).
Pf Dd2 inh: qHTS Primary assay for Inhibitors of Plasmodium falciparum Dd2 growth in vitro | P. falciparum Dd2 growth, SYBR Green, 72 h | Potency, µM (doses to about 28.9 µM), actives largely listed as inhibitors | hit rate 4.3% among 120,000 | AID 1347417, 2020; active = well fitted inhibition curve with a large enough effect; note: nearly all actives have a fitted effect of over 65% in size
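Infected erythrocytes (Dd2, 0.3% parasitemia, 2.5% hematocrit final) are added to compound in RPMI-1640/Albumax II medium, grown 72 h at 37C in low oxygen, then lysed with saponin/Triton-X containing SYBR Green and read by fluorescence.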
Large screens that a line does not name were inactive. The sample as a whole holds a higher share of hits than the screen did.

COc1ccc(C)cc1NC(=O)C[C@H]1NC(=O)c2ccccc2NC1=O	none
COCC1(CNCc2ccc(F)cc2)C[C@@H](O)[C@@H](O)C1 (some centres not stated)	none
COc1ccc(-c2ccnc(-c3nnc(C)n3CCN3CCOCC3)c2)cc1OC	none
Cc1cccc(OCC(=O)N[C@@H]2CN(c3ncccn3)C[C@H]2CO)c1	none
Cc1onc(C(=O)N2CCC(CCOc3ccc(F)cc3)C2)c1Cn1cc(Cl)cn1 (configuration not stated)	none
Fc1ccc(-c2noc3ncnc(NCCCN4CCN(c5ccccc5)CC4)c23)cc1	none
CCn1ncc(N2CCC(NC(=O)CC(C)C)CC2)cc1=O	none
CCN(Cc1ccccc1)c1nc2c(S(=O)(=O)c3ccccc3)nnn2c2ccc(Cl)cc12	Pf Dd2 inh 6.3µM
O=C1N2CCCC2CN1C1CCN(Cc2cccnc2)CC1 (configuration not stated)	none
O=C(CCc1c[nH]c2ccccc12)N1CC2CC(C1)[C@H]1CCCC(=O)N1C2 (some centres not stated)	none
COc1ccc(-n2c(=O)c3c(n2Cc2ccccc2)CN(Cc2nccn2C)CC3)cc1	none
CC1=C[C@@H](CNC(=O)c2cccnc2)[C@H](C(C)C)C[C@H]1CC(=O)N1CCCC1	none
CC(C)NC(=O)c1nc(-c2cccnc2)c2cnccn12	none
CC(=O)Nc1ccc(-c2ccc(=O)n3c2[C@@H]2C[C@@H](CN(C(=O)C4CCCCC4)C2)C3)cc1	none
O=C(CCS(=O)(=O)c1cc(Br)cc2c1N(C(=O)C1CC1)CC2)N1CCN(c2cccc(C(F)(F)F)c2)CC1	Pf Dd2 inh 10µM
COc1ccc(C(=O)N2CCC3(CC2)COc2ccccc2CN3)cc1	Pf Dd2 inh 1.4µM
O=C(NC1CCN(c2cc(C(F)(F)F)ncn2)CC1)c1ccco1	none
CC(=O)N(Cc1cccnc1)c1nc2ccc(F)cc2s1	none
Cc1cccc(CNC(=O)c2oc3c(c2C)-c2nn(Cc4cccc(Cl)c4)cc2CC3)c1	none
COCCn1ncc(N2CCC(C(=O)N3CCN(CC(=O)Nc4ccc(C)cc4)CC3)C2)cc1=O (configuration not stated)	none
CCOc1ccc(NC(=O)Cn2c(N3CCCCC3)nc(C)c(C)c2=O)cc1	none
CN(C)CCNC(=O)C1CCN(Cc2cc3ccccc3n2Cc2ccccc2)CC1	Pf Dd2 inh 6.3µM
Cc1ccn2c(Nc3ccc4c(c3)OCO4)c(-c3ccc(N(C)C)cc3)nc2c1	Pf Dd2 inh 13µM
CCC(C)NC(=O)c1cnn(-c2ccc(Cl)cc2)c1C1CCN(C(=O)OC(C)(C)C)CC1 (configuration not stated)	Pf Dd2 inh 11.2µM
Cc1ncc2c(n1)C[C@@H]1CC[C@H]2N1C(=O)c1ccsc1	none
COC(=O)[C@H](Cc1ccc(OC)cc1)NC(=O)[C@@H]1CN(C(=O)NC(C)C)CCN1C(=O)c1cccs1	none
NCc1ccccc1-c1cc(F)cc(F)c1	Pf Dd2 inh 12.6µM
COc1ccc(-c2noc(CN3CCN(c4ccccc4OC)CC3)n2)cc1OC	none
CCN(CC)C(=O)C[C@@H]1c2nc(NC(=O)c3cccs3)sc2C[C@@H]2[C@](C)(CO)[C@H](O)CC[C@]21C	Pf Dd2 inh 4µM
COc1ccc(C2(C(=O)N3CCCN(c4cc(-c5ccc(C)c(C)c5)[nH]n4)CC3)CC2)cc1	none
COc1cccc(-c2cc3c(=O)n(CCNC(=O)c4ccc(Cl)cc4)ccn3n2)c1	none
Cc1ccc(-c2noc(-c3nc(Cc4ccccc4)no3)n2)cc1	none
NC(=O)[C@@H]1CCCN1CC[C@H]1CN(C(=O)Nc2ccccc2)CC[C@H]1CC(=O)O	none
Cc1cc(C2CCCN2C(=O)c2ccnn2C)on1 (configuration not stated)	none
CNS(=O)(=O)c1ccc(CN(CCOC)Cc2ccc(C)cc2)cc1	none
Cc1ccc(C(=O)c2cn(Cc3ccccc3)c3ccccc3c2=O)cc1	none
OC[C@@H]1O[C@H](CNCc2ccc(F)cc2)[C@H](N2CCCC2)[C@@H]1O	none
COc1ccc(Nc2ncncc2-c2nc(-c3ccccc3)no2)cc1	none
COc1cccc(NC(=O)NC[C@@H]2C=C(C)[C@H](CC(=O)N3CCN(c4ccccn4)CC3)C[C@H]2C(C)C)c1	Pf Dd2 inh 12.6µM
O=C(Nc1nc2n(n1)C(c1ccc(F)cc1)C=C(c1ccc(Cl)cc1)N2)c1ccc([N+](=O)[O-])cc1 (configuration not stated)	Pf Dd2 inh 3.98µM
COc1ccc(C(=O)N[C@@H]2CCC[C@@H]2C(=O)N2CCSCC2)cc1	none
COc1ccc(-n2nc3ccc(NC(=O)c4cccc(OCCC(C)C)c4)cc3n2)cc1	none
CCOc1ccc(C(=O)Nc2onc3c2CCCC3)cc1	none
COc1ccc(C(=O)N2CCc3nn(C)c(=O)n3CC2)cn1	none
CCCN1CCN(CCCNC(=O)c2ccc3c(c2)sc2nc(-c4ccc(OC)cc4)cn23)CC1	Pf Dd2 inh 1µM
CN(Cc1cccnc1)c1nc2c(c(=O)[nH]1)CCN(Cc1cccc(Cl)c1F)CC2	none
CNC(=O)[C@@H]1CN(C(=O)c2cc3cc(OC)ccc3[nH]2)C[C@H]1c1nc(C)no1	none
CN(C)[C@@H]1C[C@H](Cn2cc(-c3cccnc3)nn2)[C@@H](O)[C@H]1O	none
COc1cccc(S(=O)(=O)N2CCCC(Cc3nncn3CC3CC3)C2)c1 (configuration not stated)	none
Cc1cccc(NC(=O)CC2Nc3cccc4cccc(c34)NC2=O)c1 (configuration not stated)	none
O=c1c2nc(-c3ccccc3)ccc2ncn1Cc1ccccn1	none
COc1ccccc1CNC(=O)c1ccc(CSc2nc3ccncc3n2Cc2cccc(F)c2)cc1	Pf Dd2 inh 3.55µM
CCOC(=O)N1CCc2c(sc(NCc3cccc(F)c3)c2C(=O)Nc2ccc(OC)cc2)C1	Pf Dd2 inh 7.9µM
Cc1ccc2c(=O)c(C(=O)c3cccc(Cl)c3)cn(CC(=O)NCc3ccc(F)cc3)c2n1	none
CCC(CC)NC(=O)C1Cn2cccc2C(=O)N1CC(C)C (configuration not stated)	none
Cc1ccsc1C(=O)N1CCOc2ccc(CN3CCc4ccccc4C3)cc2C1	Pf Dd2 inh 7.94µM
CC(C)C[C@@H]1N[C@H](C(=O)NCC2CC2)Cc2cn(Cc3ccccn3)c3cccc1c23	none
Cc1ccc(-n2ncc(C(=O)Nc3ccc4c(c3)OCCO4)c2C2CCN(C(=O)OC(C)(C)C)CC2)cc1	none
COc1ccc(NC(=O)c2c(NCc3sccc3C)sc3c2CCCCC3)c(OC)c1	Pf Dd2 inh 13µM
Cc1nnc(-c2cc(-c3cccc(F)c3)ccn2)n1CCc1ccccc1	none
Oc1ccccc1CN1CCOC[C@H]1c1ncc(-c2cccc(Cl)c2)[nH]1	Pf Dd2 inh 3.16µM
COc1ccc(CC(=O)N2CCC[C@H]2c2nc(-c3ccccc3Cl)no2)cc1	none
COc1ccc(-c2nc(CN3C(=O)CN=C(c4ccccc4Cl)c4cc(Cl)ccc43)c(C)o2)cc1OC	Pf Dd2 inh 13µM
COc1ccc(C(=O)N[C@@H]2CN(Cc3ccccn3)C[C@H]2CN(C)C)cc1F	none
COc1ccc(/C=C/C(=O)Nc2cc(-c3nc4ccccc4o3)ccc2OC)cc1	none
COc1cccc(/C=C/C(=O)Nc2ccc3nc(N4CCN(C)CC4)cc(C)c3c2)c1OC	Pf Dd2 inh 1.3µM
COc1ccc(CN2CCCn3nc(C)c(-c4ccnn4C(C)C)c32)cc1O	none
O=C(N[C@@H]1CN(C(=O)Nc2ccccc2)CCC[C@H]1O)c1ccc(OCc2ccccc2)cc1	none
